# Experimental data reported in PubChem BioAssay (EPA / NIEHS).
# Calls of active or inactive are those of the source. Rule for the calls: active = hit-call score of the fitted dose curve at least 0.9, where 1 is the maximum; inactive = score below 0.9.
# Read-out: Cytochrome P450 (CYP1A2), CYP1A2 (gene 1544)
# Experiment: LTEA_HepaRG_CYP1A2: Life Technologies and Expression Analysis (LTEA) Assay for Cytochrome P450 (CYP1A2) using HepaRG (AID 2283479);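 for AC50: TaqMan qRT-PCR transcript level normalized to ACTB GAPDH and POLR2A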
# Settings: mRNA level, 48 h; actives raise or lower the signal
# Protocol: LTEA_HepaRG is a cell based, multiplexed-readout assay that uses HepaRG, a human liver cell line, with measurements taken at 48 hours after chemical dosing on a 96-well plate.LTEA_HepaRG_CYP1A2 is one of 102 assay component(s) measured in the LTEA HepaRG cell culture assay. It is a marker of NR mediated metabolism.Data from the assay component LTEA_HepaRG_CYP1A2 was analyzed into 1 endpoint. This assay endpoint, LTEA_HepaRG_CYP1A2, was analyzed with bidirectional fitting relative to DMSO as the negative control and baseline of activity. Using a type of inducible reporter, measures of mRNA induction for gain or loss-of-signal activity can be used to understand regulation of transcription factor activity. To generalize the intended target to other relatable targets, this assay endpoint is annotated to the cyp intended target family, where the subfamily is xenobiotic metabolism.
# A total of 1060 chemcials from the ToxCast library were tested in eight-point concentration-response experiments. Cell culture and cytotoxicity assays were conducted at Thermo Fisher Scientific's Custom Services facility (Madison, WI). A single lot of human HepaRG cells (Thermo Fisher Scientific, Frederick, MD) was used for the cell culture experiments. 96-well format collagen type I coated plates of human HepaRG cells were prepared using established methods. Briefly, cryopreserved HepaRG cells were thawed, plated at a density of approximately 100,000 cells/well in HepaRG Thaw, Plate, and General Purpose media (HPRG770, Thermo Fisher Scientific), and incubated for 48 hours. 0.5% DMSO was selected as vehicle control to balance the requisite need of DMSO in HepaRG cultures to maintain differentiation (for example, baseline metabolism, proportions of hepatocytes vs. cholangiocytes), while enabling further hepatic receptor pathway activation (for example, PXR and CAR) in response to chemical exposure. 48 hours after plating, the culture medium was replaced with HepaRG Serum-Free Incudtion Media. Cells were exposed to each test chemical in duplicate and maintained in CO2 incubators for another 48 hours. Chemical plates were thawed to room temperature and 200x concentrations of treatment groups were prepared. 8-point conentration-reponse curves were made with the highest exposure at 100 uM, followed by half-log dilutions, all in 0.5% DMSO. Each test plate contained variouse controls, induction positive controls (1mM phenobarbital), cytotoxicity positive controls ([…] aflatoxin B1), vehicle controls (0.5% DMSO), and total lysis controls (0.5% DMSO). Cell morphology images were taken using an Essen IncuCyte FLR automated microscope, with six 96-well plates imaged in about 24 minutes. Images were captured and exported and JPEG files. Spent culture media was transfered to black-well plates for the LDH assay, and remaining media was sorted at -80 C for later use. Cells were treated with RLT buffer and frozen until shipped for gene expression analysis. Total RNA was isolated from the cell suspension in 75 uL of Buffer RLT (Qiagen, Germantown, MD 20874) by Quintiles/Expression Analysis (Durham, NC) using a custom isolation procedure. Total RNA from each plate well was transferred to a preamplification plate. Fluidigm's 96.96 Dynamic ArrayTM (Fluidigm, Amsterdam, the Netherlands) technology was used for gene expression analyses by quantitative reverse transcription polymerase chain reaction (qRT-PCR, performed by Quintiles/Expression Analysis, Durham, NC)89. Standard TaqManTM Assays (Applied Biosystems/ThermoFisher Scientific, Foster City, CA) were used to assess the expression of 93 genes selected based on their selectivity and sensitivity to important hepatic receptors known to be modulated by environmental chemicals; importance in human hepatocyte functionality; and hepatotoxicity. […]
Structure (SMILES),outcome,AC50
CCCCCCOC(=O)CC(CC(=O)OCCCCCC)(OC(=O)CCC)C(=O)OCCCCCC,inactive,–
NC(=O)N(O)[C@@H]1COc2cc(OCc3ccccc3)ccc21,–,50 µM (active)
C=CCc1cc(S(=O)(=O)c2ccc(O)c(CC=C)c2)ccc1O,–,8.77 µM (active)
CCCCC(CC)C(=O)OCCOCCOCCOC(=O)C(CC)CCCC (stereo not given),inactive,–
c1ccc2cc3ccccc3cc2c1,–,18.7 µM (active)
CCCCCCCC/C=C\CCCCCCCC(=O)OC[C@@H](O)[C@H]1OC[C@H](O)[C@H]1O,inactive,–
Cn1c(=O)c2[nH]cnc2n(C)c1=O,inactive,–
CCCCCCCCCCCCCCO,–,50 µM (active)
O=S(=O)(O)c1ccc(N=Nc2c(O)ccc3cc(S(=O)(=O)O)ccc23)cc1,–,50 µM (active)
CC(C)C(=O)Nc1ccc([N+](=O)[O-])c(C(F)(F)F)c1,–,14.9 µM (active)
O=C(O)c1ccc2c(c1)nc(C(=O)NC1CCN(C3CC3)CC1)n2Cc1cc(-c2ccc(Cl)s2)on1,inactive,–
OC(CCl)CCl,inactive,–
CNC(C)=O,inactive,–
CCCc1ccccc1,inactive,–
Cc1nc(-c2ccccn2)ncc1C(=O)Nn1cc(C)c2cc(F)ccc21,inactive,–
Cc1ncc([C@@H](CCCCCCc2ccc3c(n2)NCCC3)CC(=O)O)cn1,inactive,–
NC(=O)N1c2ccccc2C=Cc2ccccc21,inactive,–
O=C(NO)C1(NS(=O)(=O)c2ccc(Oc3ccc(F)cc3)cc2)CCOCC1,inactive,–
CCN(CC)C(=S)SSC(=S)N(CC)CC,–,75.2 µM (active)
CC(C)CCCCCCOC(=O)C1CCCCC1C(=O)OCCCCCCC(C)C (stereo not given),–,50 µM (active)

Structure (SMILES),outcome,AC50
c1ccc2c(c1)-c1cccc3c1c-2cc1ccccc13,–,1.13 µM (active)
C=CN1CCCC1=O,inactive,–
c1ccc2ncccc2c1,inactive,–
CC1(C)C(=O)N(Cl)C(=O)N1Cl,–,50 µM (active)
CC(C)c1nnc2ccc(-c3ocnc3-c3cc(F)ccc3F)cn12,inactive,–
OC(Cn1cncn1)(Cn1cncn1)c1ccc(F)cc1F,inactive,–
COCc1nnc(-c2ccc[n+]([O-])c2)n1-c1c(Cl)c(Cl)cc2[nH]c(=O)c(=O)[nH]c12,inactive,–
NC(=O)NN=Cc1ccc([N+](=O)[O-])o1,–,0.377 µM (active)
O=c1[nH]cnc2c1ncn2[C@H]1CC[C@@H](CO)O1,inactive,–
CCn1nc(C)c2c1C(=O)NCC(c1ccc(O)cc1)=N2,–,34.1 µM (active)
CC(=O)c1ccccc1,inactive,–
CCc1ccc(O)c(C(C)(C)C)c1,inactive,–
C[C@@H](Oc1ccc(CNC(=O)c2cccnc2Oc2ccc3c(c2)OCO3)c(F)c1)C(=O)O,inactive,–
CCCCCCCCN(C)C,inactive,–
CCOC(N)=O,inactive,–
CCOc1ccc2[nH]cc(C(=O)NCc3ccccc3)c(=O)c2n1,–,32 µM (active)
CCCC(CCC)C(=O)O,inactive,–
C[C@]12C=CC(=O)C=C1CC[C@H]1[C@@H]3C[C@@H](O)[C@](O)(C(=O)CO)[C@@]3(C)C[C@H](O)[C@@]12F,–,50 µM (active)
OCc1ccccc1,inactive,–
CCc1cccc(CC)c1N,–,50 µM (active)
